PubChem BioAssay (NCI)
This is part of a sample that, as a whole, favours compounds with a hit. Of some 79,000 tested, about 15% had one in any assay. A number with no mark means an inactive call. Calls of active or inactive are those of the source. Rule as the data show it: active = growth inhibition above about 70%; inactive = the rest.

What was measured:
[1] = NCI Yeast Anticancer Drug Screen. Data for the rad50 strain (AID 155);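 also: 0% = growth of vehicle-only cultures of the same strain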; conditions: S. cerevisiae rad50 strain growth inhibition; at 50.0 µM; hits give high values
In short: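 Vehicle-treated cultures provide the reference for the growth inhibition reported for compound-exposed, repair-deficient yeast.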

[2] = NCI Yeast Anticancer Drug Screen. Data for the mec2-1 strain (AID 157); conditions: S. cerevisiae mec2-1 strain, at 50.0 µM, hits give high values
In short: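 Readout is yeast growth inhibition, normalised to vehicle-treated controls, in the mec2-1 strain exposed to compound.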

[3] = NCI Yeast Anticancer Drug Screen. Data for the sgs1 mgt1 strain (AID 161);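 also: 0% = growth of cultures given vehicle only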; conditions: S. cerevisiae sgs1 mgt1 strain, at 50.0 µM, hits give high values
In short: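 This yeast growth screen uses a strain with defined DNA-repair lesions; compound-treated growth is compared with vehicle-treated growth.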

[4] = NCI Yeast Anticancer Drug Screen. Data for the cln2 rad14 strain (AID 165);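 also: 0% = growth equal to vehicle treated cultures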; conditions: S. cerevisiae cln2 rad14 strain, at 50.0 µM, hits give high values
In short: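 Relative to vehicle controls, growth inhibition of compound-treated cln2 rad14 yeast was recorded.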

[5] = NCI Yeast Anticancer Drug Screen. Data for the bub3 strain (AID 167); conditions: S. cerevisiae bub3 mutant strain, at 50.0 µM, hits give high values
In short: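 Mutant yeast screening strain plus compound; vehicle-treated cultures serve as the 0% inhibition reference.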

[6] = NCI Yeast Anticancer Drug Screen. Data for the mlh1 rad18 strain (AID 175); conditions: S. cerevisiae mlh1 rad18 strain growth inhibition; at 50.0 µM; hits give high values
In short: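 Test agents were incubated with a yeast strain of defined genotype (DNA damage repair defect). Inhibition of growth was derived by comparison with vehicle-exposed cultures.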

Structure (SMILES) | growth inhibition [1] [%] | growth inhibition [2] [%] | growth inhibition [3] | growth inhibition [4] [%] | growth inhibition [5] | growth inhibition [6]
O=C(NCCCCN1CCCC1)C(c1cc2ccccc2s1)C1CCCCC1 (stereo unspecified) | 20.1 | 9.25 | 42.2% | 4.25 | 24.2% | 33.1%
O=S1(=O)C2CCC(C2)C1Cl (stereo unspecified) | 4.5 | 2.75 | 7.45% | -18.9 | -1.05% | 4.2%
COc1cc(NCCCCCCNCC(C)C)c2nccc(C)c2c1 | 53.1 | 44.5 | 62.8% | 18.1 | 37.6% | 21.6%
Oc1ccccc1/C=N/Nc1nc(N/N=C/c2ccccc2O)nc(N/N=C/c2ccccc2O)n1 | 25.3 | 20.5 | 27.4% | 16.9 | -6.7% | 15.9%
CCc1c(CN)c(CC)c(CNC2=NCCN2)c(CC)c1CNC1=NCCN1 | 13.6 | 3.45 | 12.2% | 10.9 | 12.8% | 15.2%
CCCCC(Nc1nncs1)Nc1nncs1 | -8.9 | -18 | 9.85% | 3.7 | 11.3% | 2.6%
Cc1nn(-c2nc(-c3ccccc3)cs2)c(C)c1C | -6.05 | -8.6 | -20.6% | 2.9 | -0.5% | -8.2%
CC(=O)Nc1cccc([N+](=O)[O-])c1 | 8.25 | -10.3 | 8.65% | -7.85 | -2.7% | -19.6%
COc1ccc(Cc2cc3c(cc2OC(C)=O)OCO3)cc1 | -4.2 | -10.3 | -5.75% | 8.9 | 38.2% | 7.25%
c1ccc2c(c1)C1CC3N=NC1C23 (stereo unspecified) | 3.3 | -1.35 | -10.5% | -20.1 | 3.8% | -3.95%
CCC(=O)C(C)C(=O)N(CC(C)C)CC(C)C (stereo unspecified) | -12.7 | -6.85 | -5.3% | -11.8 | -0.2% | -19.8%
O=C(Nc1cccc(Cl)c1Cl)Oc1cccc2ccccc12 | 21.4 | 5.15 | 12.4% | 8.65 | 24.5% | 16.4%
COC(=O)c1cc(Cl)ccc1Br | 17.4 | 14.1 | -0.05% | 14.8 | -3.85% | 43%
CC/C=C(\CCC)C(C#N)(CC)C(=O)OCC (stereo unspecified) | 9.1 | -33.6 | -21.2% | -7.6 | -24.6% | -9.55%
COc1ccc2[nH]c3c(c(=O)c2c1)CCCC3 | -1.15 | -12.9 | 2.85% | -6.2 | 5.8% | -12.7%
Nc1cc(C(=O)O)c(O)c(Cl)c1O | 31.3 | 7.05 | 12.3% | 21.6 | 4.5% | 29.8%
Nc1cc(C(=O)O)cc2ccccc12 | 14.8 | -5.35 | 0.1% | -7.95 | -2.95% | 26.6%
c1cnn(C23C4C5C6C4C2C6C53)c1 (stereo unspecified) | -24.4 | -26.6 | -18.7% | -20.5 | -32.5% | -38.6%
COc1ccc(C(=O)CC(c2ccccc2)[C@H]2C(c3ccc(OC)cc3)=Nc3c(nc(SC)n(C)c3=O)NC2c2ccccc2)cc1 (stereo partly specified) | 16.8 | 7.55 | 20.6% | 12.7 | -0.35% | 19.2%
COC(=O)/C=C(\C)CC/C=C(\C)CCC1OC1(C)C (stereo unspecified) | 11.9 | 44.1 | 84.7% (active) | 57.3 | 77.5% (active) | 81.1% (active)
O=c1c(-c2ccc(O)cc2)coc2cc(O)cc(O)c12 | 8.85 | -6.15 | 18.1% | 3.65 | 11.4% | 5%

Structure (SMILES) | growth inhibition [1] [%] | growth inhibition [2] [%] | growth inhibition [3] | growth inhibition [4] [%] | growth inhibition [5] | growth inhibition [6]
CCC(=O)[CH-]C(=O)CC.CCC(=O)[CH-]C(=O)CC.[Cu+2] | 10.9 | -1.9 | 10.2% | -39.4 | -17.6% | 0%
CCCC(=O)c1c(NOC2OCC(OC(C)=O)C(OC(C)=O)C2OC(C)=O)nc(OC)n(C)c1=O (stereo unspecified) | -24.7 | 3.1 | -40.1% | 6.8 | -15.9% | -16.6%
N#CCN(CCc1ccccc1)CCc1ccccc1 | 8.35 | -9.95 | 13.2% | -17.6 | -0.35% | 34.1%
Oc1cc2nc3ccccc3nc2c2ccc(Br)cc12 | -12.8 | -7.45 | 7.7% | -44.6 | -17.7% | -14.1%
COc1c(OC(C)=O)cc(Cl)c(C=O)c1[N+](=O)[O-] | 5.25 | 2.4 | 19.3% | 5.8 | 1.55% | -9.3%
COc1ccc(C(=O)N2CCN(C)CC2)cc1OC | 19.1 | -3.95 | -8.3% | 13.4 | -1.75% | 4.2%
COc1cc(COC(=O)c2ccc(CSc3ccc(Cl)cc3)o2)cc(OC)c1OC | -19.4 | -33 | -0.75% | -8.4 | -13.9% | -10.8%
OCC1NC(CO)C(O)C1O (stereo unspecified) | 6.5 | 8.1 | 6.5% | 1.05 | 9.2% | 11.2%
CCOC(=O)C(C(=O)CC)C(=O)OCC | 14.3 | 11.3 | 16.2% | 7.65 | 14.2% | 13.4%
O=C(O)c1cc(C(=O)O)cc(S(=O)(=O)N2CCOCC2)c1 | -2.1 | 3.25 | -3.8% | -37.8 | 6.05% | -16.2%
O=c1[nH][nH]c(=O)n2c1cc1oc(-c3ccccc3)cc12 | 0.05 | 2.45 | 17.8% | -16.1 | 23% | 22.7%
Cc1ccc(-c2cc(=O)c3cc(C)c(C)c(C#N)c3o2)cc1 | -10.2 | -5.75 | -13.8% | -1.7 | -22.4% | 6.45%
Cc1cn(C2OC3COC2C3O)c(=O)[nH]c1=O (stereo unspecified) | -20.8 | 0.55 | 10.7% | 27.2 | -6% | -4.75%
CC1(SCC(N)C(=O)O)CC(=O)NC1=O (stereo unspecified) | -40.5 | -33.1 | -64.5% | -36.8 | -39.2% | -40.1%
Cc1cccc(CC(O)c2ccc(C=O)cc2)n1 (stereo unspecified) | 20.6 | 14.7 | 6.75% | 5.65 | 14.4% | 37.5%
COc1ccc(NC(C)=O)cc1C1CCC(=O)N1 (stereo unspecified) | 12.2 | 7.25 | -1.65% | 10.1 | -19% | -23.6%
CC1CC=CCC1C1OCCO1 (stereo unspecified) | 3.95 | 1.6 | 3.45% | 10.2 | 16.4% | -2.7%
Cc1cccc2c1CCC21OC(=O)c2c1cc(F)c1ccccc21 (stereo unspecified) | -13.3 | -15.4 | -8.5% | 2.55 | 14.5% | 4.35%
O=C(O)c1ccc(O)cn1 | -4.8 | -7.05 | 2.55% | 6.7 | 3.3% | 2.55%
Cc1cc(-n2cnc3c(N(CCO)CCO)ncnc32)ccc1[N+](=O)[O-] | 10.1 | -8.5 | -3.95% | -1.9 | 0.5% | -5.8%
